Data on 9 molecules can be found in PubChem BioAssay (NCI).

About 83,000 compounds went through this panel and 20% of them were active in at least one assay; those are over-represented in the sample as a whole.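 Results are percent growth after 48 hours of single-concentration exposure. 100 means growth as in untreated cells, lower positive values show inhibition; negative values down to -100 show cell death.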 Values without a mark were called inactive. The source made the active and inactive calls. The calls were made as follows: active = growth percent below 10; inactive = the rest.

Among the test systems are SR leukemia; RPMI-8226 leukemia; OVCAR-8 ovarian; OVCAR-5 ovarian; OVCAR-4 ovarian; SK-OV-3 ovarian; IGROV1 ovarian; OVCAR-3 ovarian; HS 578T breast; NCI/ADR-RES ovarian; T-47D breast; BT-549 breast; MDA-MB-435 melanoma; SW-620 colon; MCF7 breast; HCT-116 colon; HCC-2998 colon; KM12 colon.
Holding throughout (experiment): NCI-60 one-dose screen, 48 h (100 = growth as untreated, 0 = no growth, -100 = all killed)
Holding throughout (conditions): 10 µM unless noted

As for `N#Cc1ccccc1-c1ccc(CN2C(=O)S/C(=C\c3ccc(Br)cc3)C2=O)cc1`, the growth was 89.3% in the experiment on SR leukemia; 103% in the experiment on RPMI-8226 leukemia; 101% in the experiment with OVCAR-8 ovarian; 101% with OVCAR-5 ovarian; 90.2% with OVCAR-4 ovarian; 94.3% in the experiment on SK-OV-3 ovarian. For the same molecule, the growth in the experiment on IGROV1 ovarian was 98.3%; with OVCAR-3 ovarian it was 112%; in the experiment on HS 578T breast, 92.3%; in the experiment on NCI/ADR-RES ovarian it was 94.1%; with T-47D breast it was 85.3%; in the experiment with BT-549 breast it was 95.9%. Further, the growth in the experiment on MDA-MB-435 melanoma is 94.5%; in the experiment with SW-620 colon, 103%; in the experiment with MCF7 breast it was 95%; in the experiment with HCT-116 colon it was 105%; with HCC-2998 colon, 98.9%; in the experiment on KM12 colon it was 98.9%.
In the case of `COc1ccc(CNc2ccc3nc(NC(=O)CN4CCCCCC4)sc3c2)cc1`, the growth in the experiment on SR leukemia is 93.5%; in the experiment on RPMI-8226 leukemia it was 55.6%; in the experiment on OVCAR-8 ovarian, 87.8%; with OVCAR-5 ovarian, 95.5%; with OVCAR-4 ovarian, 62.3%; with SK-OV-3 ovarian, 103%. Besides, the growth in the experiment with IGROV1 ovarian was 107%; in the experiment on OVCAR-3 ovarian, 101%; with HS 578T breast, 115%; in the experiment with NCI/ADR-RES ovarian, 82.9%; in the experiment with T-47D breast, 42.8%; in the experiment with BT-549 breast, 86.1%. Also, the growth in the experiment with MDA-MB-435 melanoma is 94.1%; in the experiment with SW-620 colon, 86.7%; with MCF7 breast it was 69.1%; in the experiment on HCT-116 colon it was 68.6%; in the experiment on HCC-2998 colon, 109%; in the experiment with KM12 colon, 89.2%.
As for `COc1cc2c(c(OC)c1OC)C(=O)CC(c1cccc(C(=O)Nc3ccc(C#N)cc3)c1)O2` (configuration not stated), the growth in the experiment on SR leukemia was 41.2%; with RPMI-8226 leukemia, 29.7%; with OVCAR-8 ovarian, 42.9%; with OVCAR-5 ovarian it was 102%; with OVCAR-4 ovarian, 55.2%; with SK-OV-3 ovarian, 104%. In addition, the growth in the experiment with IGROV1 ovarian is 88.5%; in the experiment with OVCAR-3 ovarian it was 74.5%; with HS 578T breast, 92.4%; with NCI/ADR-RES ovarian, 52.4%; with T-47D breast, 9.48% (active); in the experiment on BT-549 breast it was 33%. The growth is 63% in the experiment with MDA-MB-435 melanoma; 97.8% with SW-620 colon; 48.7% with MCF7 breast; 56.2% in the experiment on HCT-116 colon; 98.2% with HCC-2998 colon; 79.1% in the experiment with KM12 colon.
Consider `C[C@H]1[C@H](C)CC[C@]2(C(=O)NCCNCCN)CC[C@]3(C)C(=CC[C@@H]4[C@@]5(C)CCC(=O)C(C)(C)[C@@H]5CC[C@]43C)[C@H]12`, for which the growth was -38.7% (active) in the experiment on SR leukemia; -16.3% (active) in the experiment with RPMI-8226 leukemia; 33.6% in the experiment with OVCAR-8 ovarian; 94.1% in the experiment on OVCAR-5 ovarian; 77.4% with OVCAR-4 ovarian; 87.4% in the experiment on SK-OV-3 ovarian. Further, the growth with IGROV1 ovarian was 52.7%; in the experiment with OVCAR-3 ovarian, 9.12% (active); in the experiment with HS 578T breast, 72.5%; in the experiment on NCI/ADR-RES ovarian, 88.2%; in the experiment with T-47D breast, 39.8%; with BT-549 breast it was 92.3%. The growth in the experiment with MDA-MB-435 melanoma is -75.7% (active); with SW-620 colon, -74.7% (active); in the experiment on MCF7 breast, 12.6%; with HCT-116 colon, -51.8% (active); with HCC-2998 colon, -43.7% (active); with KM12 colon it was 11.4%.
`C=C(c1ccc(C(=O)O)c(F)c1)c1cc2c(cc1C)C(C)(C)CCC2(C)C`: the growth was 86.8% in the experiment on SR leukemia; 43.1% with RPMI-8226 leukemia; 90.8% with OVCAR-8 ovarian; 101% in the experiment on OVCAR-5 ovarian; 80.9% with OVCAR-4 ovarian; 84.8% with SK-OV-3 ovarian. For the same molecule, the growth is 98% in the experiment on IGROV1 ovarian; 90.8% with OVCAR-3 ovarian; 59.6% with HS 578T breast; 79.5% in the experiment on NCI/ADR-RES ovarian; 78.5% with T-47D breast; 91.7% with BT-549 breast. In addition, the growth was 89.3% in the experiment with MDA-MB-435 melanoma; 97.6% in the experiment with SW-620 colon; 62.1% with MCF7 breast; 79.5% with HCT-116 colon; 89.9% with HCC-2998 colon; 69.2% with KM12 colon.
For `C=C1C(=O)O[C@H]2[C@H]1CC/C(CNC(=O)Cc1c[nH]c3ccccc13)=C\CC[C@@]1(C)O[C@@H]21`, the growth was -13.6% (active) with SR leukemia; -0.862% (active) in the experiment with RPMI-8226 leukemia; 9.54% (active) with OVCAR-8 ovarian; 46.2% in the experiment with OVCAR-5 ovarian; 38.2% in the experiment on OVCAR-4 ovarian; 106% in the experiment with SK-OV-3 ovarian. Also, the growth was 27.7% in the experiment on IGROV1 ovarian; -5.5% (active) in the experiment with OVCAR-3 ovarian; 78.1% with HS 578T breast; 89.9% in the experiment on NCI/ADR-RES ovarian; -9.45% (active) in the experiment on T-47D breast; 13.6% in the experiment with BT-549 breast. The growth in the experiment with MDA-MB-435 melanoma was 7.96% (active); in the experiment on SW-620 colon, -20.4% (active); in the experiment on MCF7 breast it was 17.8%; in the experiment with HCT-116 colon it was -11.9% (active); in the experiment with HCC-2998 colon it was 60.4%; in the experiment on KM12 colon it was 47.5%.
`O=C(/C=C/c1ccccc1)c1cccc2ccccc12`: the growth was 8.29% (active) in the experiment with SR leukemia; 6.78% (active) with RPMI-8226 leukemia; 19.9% with OVCAR-8 ovarian; 103% in the experiment with OVCAR-5 ovarian; 41.3% in the experiment on OVCAR-4 ovarian; 62.2% in the experiment with SK-OV-3 ovarian. Besides, the growth with IGROV1 ovarian is 47.3%; in the experiment with OVCAR-3 ovarian, 22.4%; with HS 578T breast, 32.1%; with NCI/ADR-RES ovarian, 24.9%; in the experiment on T-47D breast, 32.9%; in the experiment with BT-549 breast, 62.5%. In addition, the growth with MDA-MB-435 melanoma was 16.8%; with SW-620 colon, 9.3% (active); in the experiment with MCF7 breast, 11.6%; in the experiment with HCT-116 colon, 32%; with HCC-2998 colon it was 48.3%; in the experiment with KM12 colon, 37.4%.
With `CCOc1ncc([N+](=O)[O-])c(OCC)n1`, the growth in the experiment with SR leukemia was 93.7%; in the experiment on RPMI-8226 leukemia, 84.8%; in the experiment with OVCAR-8 ovarian, 105%; in the experiment with OVCAR-5 ovarian, 101%; in the experiment with OVCAR-4 ovarian it was 113%; in the experiment with SK-OV-3 ovarian, 97%. In addition, the growth was 107% in the experiment on IGROV1 ovarian; 124% in the experiment with OVCAR-3 ovarian; 121% in the experiment with HS 578T breast; 99.5% with NCI/ADR-RES ovarian; 106% in the experiment on T-47D breast; 105% with BT-549 breast. In addition, the growth in the experiment on MDA-MB-435 melanoma was 124%; in the experiment with SW-620 colon, 111%; with MCF7 breast, 93.8%; in the experiment on HCT-116 colon it was 105%; in the experiment with HCC-2998 colon, 99.4%; in the experiment with KM12 colon, 117%.
Take `O=C1/C(=C/c2ccc(Cl)cc2)CN(C(=O)C(Cl)Cl)C/C1=C\c1ccc(Cl)cc1`: the growth in the experiment with SR leukemia is -8.06% (active); in the experiment on RPMI-8226 leukemia, -28.6% (active); with OVCAR-8 ovarian, -3.39% (active); in the experiment on OVCAR-5 ovarian, -61.8% (active); in the experiment with OVCAR-4 ovarian, 1.03% (active); in the experiment with SK-OV-3 ovarian, -7.85% (active). Further, the growth in the experiment with IGROV1 ovarian is -76.3% (active); with OVCAR-3 ovarian, -97.9% (active); in the experiment on HS 578T breast, -8.2% (active); with NCI/ADR-RES ovarian, -2.96% (active); in the experiment with T-47D breast, -58.3% (active); in the experiment on BT-549 breast, -82.6% (active). The growth with MDA-MB-435 melanoma was -95.3% (active); with SW-620 colon it was -78.9% (active); with MCF7 breast, -70.8% (active); in the experiment with HCT-116 colon, -86.6% (active); in the experiment with HCC-2998 colon, -91.8% (active); with KM12 colon it was -81.9% (active).
